Data published in ChEMBL document CHEMBL1961873, “Compounds: GSK PKIS; Assays: Nanosyn kinase panel” (2012).

Legend:
[1] = target: Platelet-derived growth factor receptor beta (Homo sapiens) (UniProt P09619); settings: at 1 µM;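 note: each value is a mean percent inhibition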
[2] = target: Tyrosine-protein kinase FRK (Homo sapiens) (UniProt P42685); settings: at 0.1 µM
[3] = target: Tyrosine-protein kinase FRK (Homo sapiens) (UniProt P42685); settings: at 1 µM
[4] = target: Protein-tyrosine kinase 2-beta (Homo sapiens) (UniProt Q14289); settings: at 0.1 µM
Protein-tyrosine kinase 2-beta (Homo sapiens), sequence (Q14289 whole entry, looked up): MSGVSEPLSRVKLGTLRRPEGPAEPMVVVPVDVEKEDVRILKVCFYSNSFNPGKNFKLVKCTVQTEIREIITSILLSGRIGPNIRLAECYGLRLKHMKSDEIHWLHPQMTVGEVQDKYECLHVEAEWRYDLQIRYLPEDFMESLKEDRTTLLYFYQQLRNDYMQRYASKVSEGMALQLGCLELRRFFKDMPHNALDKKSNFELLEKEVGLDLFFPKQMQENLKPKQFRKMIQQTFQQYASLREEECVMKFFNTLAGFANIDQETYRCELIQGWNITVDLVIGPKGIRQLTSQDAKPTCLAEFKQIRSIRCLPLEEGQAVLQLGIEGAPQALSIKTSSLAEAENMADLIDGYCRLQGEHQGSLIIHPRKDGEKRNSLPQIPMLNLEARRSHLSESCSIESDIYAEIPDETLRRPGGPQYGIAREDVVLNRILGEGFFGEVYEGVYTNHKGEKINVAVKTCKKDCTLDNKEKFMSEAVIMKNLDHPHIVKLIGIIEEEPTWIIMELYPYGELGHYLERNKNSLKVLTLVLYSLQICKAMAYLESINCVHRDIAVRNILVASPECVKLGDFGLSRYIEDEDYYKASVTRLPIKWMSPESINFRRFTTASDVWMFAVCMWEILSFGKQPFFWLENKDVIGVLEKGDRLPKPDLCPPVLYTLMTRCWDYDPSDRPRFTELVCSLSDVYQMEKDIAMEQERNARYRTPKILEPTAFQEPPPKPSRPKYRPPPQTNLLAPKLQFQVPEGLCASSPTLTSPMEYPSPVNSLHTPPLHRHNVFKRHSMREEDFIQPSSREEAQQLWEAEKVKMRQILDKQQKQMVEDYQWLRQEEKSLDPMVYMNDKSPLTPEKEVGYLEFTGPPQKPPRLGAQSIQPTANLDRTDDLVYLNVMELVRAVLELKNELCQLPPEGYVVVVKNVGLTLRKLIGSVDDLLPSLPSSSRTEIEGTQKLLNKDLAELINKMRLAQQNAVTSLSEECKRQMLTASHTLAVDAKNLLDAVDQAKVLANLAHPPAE

[5] = target: Protein-tyrosine kinase 2-beta (Homo sapiens) (UniProt Q14289); settings: at 1 µM
[6] = target: Proto-oncogene tyrosine-protein kinase receptor Ret (Homo sapiens) (UniProt P07949); settings: at 0.1 µM
Proto-oncogene tyrosine-protein kinase receptor Ret (Homo sapiens), sequence (P07949 whole entry): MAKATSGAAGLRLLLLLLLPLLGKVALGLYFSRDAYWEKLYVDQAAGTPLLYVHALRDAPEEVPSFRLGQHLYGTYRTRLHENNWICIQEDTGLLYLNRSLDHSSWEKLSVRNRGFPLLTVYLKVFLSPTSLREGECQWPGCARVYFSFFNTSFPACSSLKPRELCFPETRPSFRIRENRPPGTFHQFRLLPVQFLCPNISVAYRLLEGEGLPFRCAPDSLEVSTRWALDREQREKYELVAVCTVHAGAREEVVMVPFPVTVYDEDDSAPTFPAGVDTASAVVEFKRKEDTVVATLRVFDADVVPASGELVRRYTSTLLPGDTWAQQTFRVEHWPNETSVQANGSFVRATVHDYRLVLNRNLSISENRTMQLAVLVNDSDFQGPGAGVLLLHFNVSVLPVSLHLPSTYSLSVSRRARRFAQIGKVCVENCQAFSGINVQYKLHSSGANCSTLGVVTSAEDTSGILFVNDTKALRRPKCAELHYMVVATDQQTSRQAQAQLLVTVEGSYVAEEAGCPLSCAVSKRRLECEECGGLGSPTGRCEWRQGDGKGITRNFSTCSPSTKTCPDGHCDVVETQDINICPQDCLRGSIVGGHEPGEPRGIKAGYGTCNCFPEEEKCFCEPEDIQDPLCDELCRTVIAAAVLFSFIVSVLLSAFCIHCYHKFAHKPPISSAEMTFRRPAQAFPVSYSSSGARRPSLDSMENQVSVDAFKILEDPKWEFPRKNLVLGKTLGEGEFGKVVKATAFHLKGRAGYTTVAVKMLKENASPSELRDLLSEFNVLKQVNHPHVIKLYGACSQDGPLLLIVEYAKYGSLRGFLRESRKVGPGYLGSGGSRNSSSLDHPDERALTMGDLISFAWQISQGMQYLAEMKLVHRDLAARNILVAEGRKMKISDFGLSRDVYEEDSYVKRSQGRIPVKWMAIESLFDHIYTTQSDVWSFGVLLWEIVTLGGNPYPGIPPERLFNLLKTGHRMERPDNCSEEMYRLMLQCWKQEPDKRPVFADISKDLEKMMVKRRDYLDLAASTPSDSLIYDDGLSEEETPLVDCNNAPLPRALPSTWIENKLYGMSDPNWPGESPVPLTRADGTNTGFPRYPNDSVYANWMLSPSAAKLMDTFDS

[7] = target: Proto-oncogene tyrosine-protein kinase receptor Ret (Homo sapiens) (UniProt P07949); settings: at 1 µM
[8] = system: Proto-oncogene tyrosine-protein kinase receptor Ret (Homo sapiens), P07949 [V804L]; settings: at 0.1 µM
Proto-oncogene tyrosine-protein kinase receptor Ret (Homo sapiens), P07949 [V804L], sequence (P07949 whole entry V804L): as the sequence (P07949 whole entry) above, with V804L counted along it

[9] = system: Proto-oncogene tyrosine-protein kinase receptor Ret (Homo sapiens), P07949 [V804L]; settings: at 1 µM
[10] = system: Proto-oncogene tyrosine-protein kinase receptor Ret (Homo sapiens), P07949 [Y791F]; settings: at 0.1 µM
Proto-oncogene tyrosine-protein kinase receptor Ret (Homo sapiens), P07949 [Y791F], sequence (P07949 whole entry Y791F): as the sequence (P07949 whole entry) above, with Y791F counted along it

[11] = system: Proto-oncogene tyrosine-protein kinase receptor Ret (Homo sapiens), P07949 [Y791F]; settings: at 1 µM
[12] = target: Macrophage-stimulating protein receptor (Homo sapiens) (UniProt Q04912); settings: at 0.1 µM
[13] = target: Macrophage-stimulating protein receptor (Homo sapiens) (UniProt Q04912); settings: at 1 µM
[14] = target: Proto-oncogene tyrosine-protein kinase ROS (Homo sapiens) (UniProt P08922); settings: at 0.1 µM
[15] = target: Proto-oncogene tyrosine-protein kinase ROS (Homo sapiens) (UniProt P08922); settings: at 1 µM
[16] = target: Proto-oncogene tyrosine-protein kinase Src (Homo sapiens) (UniProt P12931); settings: at 0.1 µM
Proto-oncogene tyrosine-protein kinase Src (Homo sapiens), sequence (P12931 2-536 limits assumed): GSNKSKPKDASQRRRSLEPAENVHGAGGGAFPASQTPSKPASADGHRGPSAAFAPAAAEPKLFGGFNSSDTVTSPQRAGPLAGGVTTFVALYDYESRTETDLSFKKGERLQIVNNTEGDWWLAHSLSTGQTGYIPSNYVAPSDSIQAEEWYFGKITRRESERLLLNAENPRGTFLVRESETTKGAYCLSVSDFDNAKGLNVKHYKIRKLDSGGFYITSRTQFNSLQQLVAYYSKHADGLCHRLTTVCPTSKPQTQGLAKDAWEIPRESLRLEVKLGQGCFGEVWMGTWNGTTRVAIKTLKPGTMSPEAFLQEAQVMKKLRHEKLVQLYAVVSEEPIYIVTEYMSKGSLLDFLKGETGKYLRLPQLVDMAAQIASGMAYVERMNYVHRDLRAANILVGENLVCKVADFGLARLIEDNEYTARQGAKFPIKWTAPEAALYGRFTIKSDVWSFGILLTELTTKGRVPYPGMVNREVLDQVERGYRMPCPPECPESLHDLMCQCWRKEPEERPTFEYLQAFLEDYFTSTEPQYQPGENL

[17] = target: Proto-oncogene tyrosine-protein kinase Src (Homo sapiens) (UniProt P12931); settings: at 1 µM
[18] = target: Tyrosine-protein kinase Srms (Homo sapiens) (UniProt Q9H3Y6); settings: at 0.1 µM
Tyrosine-protein kinase Srms (Homo sapiens), sequence (Q9H3Y6 whole entry): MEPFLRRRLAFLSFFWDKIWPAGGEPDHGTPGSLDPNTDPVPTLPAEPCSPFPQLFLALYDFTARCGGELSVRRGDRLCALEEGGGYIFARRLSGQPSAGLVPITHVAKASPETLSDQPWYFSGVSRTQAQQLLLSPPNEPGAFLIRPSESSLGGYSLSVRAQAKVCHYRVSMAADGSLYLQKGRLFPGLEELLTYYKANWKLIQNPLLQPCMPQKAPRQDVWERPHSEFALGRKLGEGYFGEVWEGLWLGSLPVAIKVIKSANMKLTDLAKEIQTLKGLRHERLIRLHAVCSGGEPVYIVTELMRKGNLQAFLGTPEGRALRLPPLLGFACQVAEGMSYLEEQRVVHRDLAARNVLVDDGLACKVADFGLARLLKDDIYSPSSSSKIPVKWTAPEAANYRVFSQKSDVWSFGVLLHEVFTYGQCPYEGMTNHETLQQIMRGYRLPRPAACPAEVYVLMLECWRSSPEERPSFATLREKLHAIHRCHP

[19] = target: Tyrosine-protein kinase Srms (Homo sapiens) (UniProt Q9H3Y6); settings: at 1 µM
[20] = target: Tyrosine-protein kinase SYK (Homo sapiens) (UniProt P43405); settings: at 0.1 µM;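 note: reported percentages are mean inhibition values for SYK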

Tyrosine-protein kinase FRK (Homo sapiens), sequence (P42685 whole entry): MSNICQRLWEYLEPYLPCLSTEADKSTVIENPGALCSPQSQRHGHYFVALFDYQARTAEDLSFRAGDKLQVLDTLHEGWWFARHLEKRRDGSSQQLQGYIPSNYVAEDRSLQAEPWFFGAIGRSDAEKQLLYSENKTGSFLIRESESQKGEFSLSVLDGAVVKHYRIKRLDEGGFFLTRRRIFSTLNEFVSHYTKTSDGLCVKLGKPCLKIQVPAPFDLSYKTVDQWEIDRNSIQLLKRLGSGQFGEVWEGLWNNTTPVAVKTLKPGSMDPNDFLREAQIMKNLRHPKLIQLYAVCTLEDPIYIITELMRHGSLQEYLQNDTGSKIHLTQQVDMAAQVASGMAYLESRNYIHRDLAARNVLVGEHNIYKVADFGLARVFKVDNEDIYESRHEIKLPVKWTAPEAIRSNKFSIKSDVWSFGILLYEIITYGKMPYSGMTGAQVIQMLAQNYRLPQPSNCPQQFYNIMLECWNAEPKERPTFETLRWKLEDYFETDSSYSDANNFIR
Platelet-derived growth factor receptor beta (Homo sapiens), sequence (P09619 whole entry): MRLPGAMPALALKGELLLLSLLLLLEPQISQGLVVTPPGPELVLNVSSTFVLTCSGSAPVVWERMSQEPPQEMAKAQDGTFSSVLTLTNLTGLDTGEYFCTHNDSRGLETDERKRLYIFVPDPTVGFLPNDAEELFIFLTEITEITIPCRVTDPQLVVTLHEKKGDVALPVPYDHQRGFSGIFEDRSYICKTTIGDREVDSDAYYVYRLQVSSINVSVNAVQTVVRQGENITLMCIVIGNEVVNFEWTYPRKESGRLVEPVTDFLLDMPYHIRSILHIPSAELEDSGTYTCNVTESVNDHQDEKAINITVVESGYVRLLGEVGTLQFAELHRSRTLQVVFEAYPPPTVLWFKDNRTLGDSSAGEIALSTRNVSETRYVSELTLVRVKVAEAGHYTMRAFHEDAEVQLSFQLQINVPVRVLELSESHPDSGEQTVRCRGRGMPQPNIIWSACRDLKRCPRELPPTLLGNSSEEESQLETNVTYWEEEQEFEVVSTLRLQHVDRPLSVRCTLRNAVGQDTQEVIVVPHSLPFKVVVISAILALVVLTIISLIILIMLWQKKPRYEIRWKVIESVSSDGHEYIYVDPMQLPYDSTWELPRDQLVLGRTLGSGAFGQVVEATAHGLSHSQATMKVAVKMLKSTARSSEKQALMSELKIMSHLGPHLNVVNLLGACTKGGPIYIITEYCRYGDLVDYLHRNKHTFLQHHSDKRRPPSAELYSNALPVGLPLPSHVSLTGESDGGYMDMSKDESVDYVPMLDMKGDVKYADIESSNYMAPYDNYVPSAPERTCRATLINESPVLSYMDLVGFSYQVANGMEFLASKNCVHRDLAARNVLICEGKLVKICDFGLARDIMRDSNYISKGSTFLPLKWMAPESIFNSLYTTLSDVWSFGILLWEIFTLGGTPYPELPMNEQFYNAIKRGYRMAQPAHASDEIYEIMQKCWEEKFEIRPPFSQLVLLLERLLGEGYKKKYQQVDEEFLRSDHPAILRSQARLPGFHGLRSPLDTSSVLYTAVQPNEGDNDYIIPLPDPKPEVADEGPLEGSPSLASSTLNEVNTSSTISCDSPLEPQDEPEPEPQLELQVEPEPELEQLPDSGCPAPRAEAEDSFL

| Structure (SMILES) | inhibition [1] [%] | inhibition [2] [%] | inhibition [3] [%] | inhibition [4] [%] | inhibition [5] [%] | inhibition [6] [%] | inhibition [7] [%] | inhibition [8] [%] | inhibition [9] [%] | inhibition [10] [%] | inhibition [11] [%] | inhibition [12] [%] | inhibition [13] [%] | inhibition [14] [%] | inhibition [15] [%] | inhibition [16] [%] | inhibition [17] [%] | inhibition [18] [%] | inhibition [19] [%] | inhibition [20] [%] |
| --- | --- | --- | --- | --- | --- | --- | --- | --- | --- | --- | --- | --- | --- | --- | --- | --- | --- | --- | --- | --- |
| Clc1ccc(CNc2nccc(-c3cnn4ncccc34)n2)cc1 | 13.8 | 0.01 | 1.32 | -4.51 | 2.8 | 0.88 | 5.75 | -0.76 | 5.56 | -0.42 | 20.4 | -1.7 | 6.29 | 0.86 | 6.59 | 0.82 | 6.25 | 0.35 | -1.1 | 2.92 |
| C[C@@H](Oc1cc(-n2cnc3ccc(OC4CCN(C)CC4)cc32)sc1C(N)=O)c1ccccc1Cl | 70.8 | 3.35 | 3.66 | 4.13 | 11.7 | 3.19 | 16.5 | 2.32 | 15.8 | 6.79 | 22 | 0.07 | 9.84 | 8.31 | 15.5 | 10.3 | 18.7 | -0.74 | -2.64 | -0.76 |
| COC(=O)Nc1nc2ccc(Sc3ccc(NC(=O)Nc4cc(C(F)(F)F)ccc4F)cc3)cc2[nH]1 | 16.5 | 0.1 | 0.7 | 2.56 | 0.15 | 24.7 | 74.1 | 9.72 | 58 | 23 | 73.9 | -5.81 | -0.55 | -2.6 | 0.19 | 17.4 | 12.5 | 1.2 | -0.15 | 0.25 |
| COc1cc2ncn(-c3cc(OCc4cccs4)c(C(N)=O)s3)c2cc1OC | 72.5 | 1.41 | 1.32 | 3.08 | 6.94 | 11.9 | 43.5 | 7.23 | 24.7 | 15 | 54.5 | 5.86 | 7.33 | 7.93 | 30.5 | 3.31 | 17.6 | 2.39 | 7.35 | 0.21 |
| CN(C)CCCNc1nccc(-c2c(-c3ccc(F)cc3)nn3cc(C(F)(F)F)ccc23)n1 | 14.1 | -0.09 | 1.37 | -1.38 | 1.42 | 7.28 | 10.8 | 8.31 | 21.7 | 10.9 | 13.2 | 3.96 | 5.64 | 3.75 | 7.77 | 16.6 | 9.03 | 0.42 | 0.14 | -3.32 |
| C[C@@H](Oc1cc(-n2cnc3ccc(OCC4CCN(C)CC4)cc32)sc1C(N)=O)c1ccccc1Cl | 84.7 | 3.53 | 3.93 | 5.71 | 13.7 | 6.25 | 18.2 | 5.76 | 16.7 | 8.22 | 20.1 | 0.85 | 13.1 | 10.2 | 21.6 | 11.9 | 33.2 | -3.18 | -0.97 | -0.18 |
| NC(=O)Cc1ccccc1Oc1nccc(-c2c(-c3ccc(F)cc3)ncn2C2CCNCC2)n1 | 5.76 | 1.11 | 3.64 | 5.56 | 3.38 | 5.79 | 3.25 | 2.51 | 0.95 | 3.81 | 4.66 | -4.83 | 4.24 | 6.52 | 7.32 | 1.88 | 5.52 | -1.62 | -0.3 | -2.13 |
| Cc1ccc(C(=O)NC2CCC2)cc1-c1ccc(C(=O)NCC2CC2)cc1 | 4.37 | 1.45 | 0.56 | 4.2 | 4.27 | 7.54 | 8.34 | 4.17 | -0.01 | 2.44 | 2.67 | 5.75 | 4.87 | 3.25 | 2.72 | 1.78 | 4.45 | -2.12 | -0.59 | -0.95 |
| Fc1ccc(-c2ncn(C3CCNCC3)c2-c2ccnc(Oc3ccc4c(c3)OCO4)n2)cc1 | 12.7 | 3.01 | 4.4 | 7 | 9.57 | 3.97 | 6.88 | 9.21 | 12.4 | 14.5 | 12.8 | 3.59 | 4.19 | 4.93 | 8.59 | 7.77 | 8.43 | -2.94 | -4.12 | -0.62 |
| O=C(NCC1CC1)c1ccc(-c2cccc(C(=O)NC3CC3)c2)cc1 | 8.57 | 1.88 | 0.07 | 1.01 | 8.49 | 3.9 | 7.06 | 1.77 | 7.1 | 8.82 | 24.5 | 4.01 | 0 | 3.69 | 6.33 | 2.23 | 7.22 | -2.13 | -0.43 | -0.53 |
| COc1cc(Nc2ncc(-c3ccccc3)o2)cc(OC)c1OC | 74.2 | 0.5 | 4.26 | -6.53 | 5.39 | 2.33 | 15.5 | 1 | 16.2 | 0.66 | 16.2 | -0.55 | 3.47 | 2.53 | 15.8 | 19.7 | 72.4 | -1.26 | 3.83 | -0.67 |
| COc1cccc(-n2cnc3c(N/N=C/c4ccncc4)ncnc32)c1 | 49.9 | -0.1 | 0.9 | -4.12 | 10.5 | 3.89 | 13.9 | -0.06 | 12.5 | 2.51 | 32.8 | 0.89 | 0.14 | -1.03 | 4.38 | 12.5 | 50.4 | 2.47 | 6.19 | 1.9 |
| CN1CCN(CCCNc2nc3ccc(Oc4ccc(NC(=O)Nc5cc(C(F)(F)F)ccc5F)cc4)cc3[nH]2)CC1 | 25.8 | -0.13 | 5.78 | 6.22 | 7.87 | 76.2 | 86.2 | 38.8 | 74.9 | 65.8 | 83.9 | -2.7 | 5.53 | 5.6 | 9.76 | 4.89 | 3.58 | 2.32 | 0.43 | 0.25 |
| O=C(Nc1n[nH]c2nc(-c3ccco3)ccc12)C1CC1 | 5.96 | 0.93 | 1.05 | 1.43 | 0.04 | 8.2 | 9.6 | 4.51 | 8.22 | 4.94 | 8.66 | -0.93 | 4.1 | 3 | 3.03 | -4.02 | 4.81 | 1.77 | 1.57 | -0.47 |
| O=C1Nc2ccc(I)cc2C1=Cc1cc(Br)c(O)c(Br)c1 | 2.27 | 2.55 | 4.15 | 5.41 | 3.05 | 5.98 | 7.84 | 1.81 | 12 | 6.36 | 5.79 | 8.18 | 13.2 | 6.23 | 8.1 | 8.18 | 14.2 | 2.19 | 27.2 | 1.97 |
| NC(=O)c1cc(-c2ccc(F)cc2)cc(-c2ccncc2)c1N | 5.05 | 1.66 | 1.82 | – | – | 6.04 | 1.69 | 2.31 | 2.03 | 4.64 | 8.5 | 3.91 | 2.73 | 3.93 | 6.41 | -1.61 | 10.9 | -0.29 | -1.13 | -2.32 |
| COc1cc2ncn(-c3cc(OCc4ccccc4C(F)(F)F)c(C(C)=O)s3)c2cc1OC | 21.5 | 0.97 | 2.94 | – | – | 4.62 | 5.58 | 5.33 | 9.72 | 7.72 | 12.8 | 2.88 | 20 | 0.39 | 7.62 | 6.86 | 6.06 | -2.02 | 0.82 | 0.3 |
| O=C1NC(=O)C(c2cccc(Cl)c2)=C1Nc1ccc(Cl)c(C(=O)O)c1 | 8.9 | -0.46 | 2.48 | 7.05 | 6.6 | 7.27 | 3.52 | 5.17 | 7.71 | 3.26 | 13.8 | 5.57 | 1.47 | 2 | 0.59 | 8.46 | 8.07 | 0.43 | 0.54 | 1.85 |
| COc1cccc(/C=N/Nc2ncnc3c2cnn3-c2cccc(OC)c2)c1 | 11 | 2.06 | 3.36 | 1 | 10.2 | 0.27 | 6.95 | 0.36 | 1.63 | 3.95 | 6.96 | 0.75 | 4.77 | 5.15 | 8.27 | 7.02 | 17.5 | -1.15 | -3.63 | 2.69 |
| Fc1ccc(-c2nc3n(c2-c2ccncc2)CCS3)cc1 | 8.35 | 1.92 | 3.19 | 9.18 | 6.63 | 4.05 | 8.81 | 9.59 | 12.6 | 5.15 | 9.79 | -2.87 | 6.64 | 7.49 | 6.54 | 3.03 | 8.62 | -2.19 | -4.01 | -6.2 |
| CN(c1ccc(NC(=O)Nc2c(Cl)cccc2Cl)cc1)c1ccnc(Nc2cccc(CS(C)(=O)=O)c2)n1 | 77.7 | 3.86 | 14.5 | 55.1 | 29.7 | 23.8 | 48.6 | 13.2 | 41 | 24.4 | 64.8 | 68.8 | 82.1 | 14.8 | 33.5 | 40.7 | 65.4 | 2.98 | 3.99 | 2.77 |
| COc1ccc(C2=C(N3CCc4ccccc43)C(=O)NC2=O)cc1 | 12.1 | 2.66 | 0.27 | 11.7 | 16 | 9.66 | 6.15 | 5.21 | 7.12 | 6.21 | 9.39 | 9.63 | 6.83 | 6.01 | 9.68 | -1.55 | 10.8 | 7.78 | 14.7 | -4.17 |
